Bioassay records (PubChem BioAssay)
An excerpt weighted towards active compounds, which were near 12% of everything screened.
Cycloheximide cs – affects cycloheximide protein synthesis inhibition readout, counter-screen. cell reporter, cycloheximide protein synthesis inhibition counterscreen. AID 2314. hit rate 12% among 300,000. max response, %; in the data active = max response mostly above about 13%, no sharp cut-off; inactive = mostly below about 14%; note: read at 38.3 µM for the half of the compounds with a filed dose; 0% is about no effect
Lassa entry inh – inhibitors of Lassa virus binding or cell entry; Lassa virus pseudotype entry inhibition, cell reporter; Potency, µM (titrated, usually from 37.9 µM), without a hit: at the top dose activity change, negative = inhibition, usual class: inhibitors; hit rate 1.2% among 300,000; AID 540256; calls by dose curve; tested in HEK293 cells; note: potency is the fitted concentration of half-maximal effect; % is set by controls: 0 for no effect and ±100 for the full control effect; nearly all actives have a fitted effect of over 50% in size
MARV entry inh – blocks Marburg virus binding to or entry into cells; Marburg virus pseudotyped entry inhibition, cell reporter; Potency, µM (top dose mostly 37.8 µM), without a hit: top-dose activity change, negative = inhibition, hits mostly inhibitors; hit rate 1.8% among 300,000; calls by dose curve; tested in HEK293 cells; note: potency is the fitted concentration of half-maximal effect; % is set by controls: 0 for no effect and ±100 for the full control effect
Shiga toxin inh – Shiga toxin inhibition; Vero cells, Shiga toxin protein synthesis inhibition reporter; inhibition, % at 38.7 µM; hit rate 9.2% among 290,000; AID 2315; in the data active = inhibition mostly above about 28%, no sharp cut-off; inactive = mostly below about 43%; note: 0% is about no effect
An asterisk follows results filed as active; ? = inconclusive; . = no result given; [ ] = another dose, or the depositor's remark.

SMILES	Cycloheximide cs	Lassa entry inh	MARV entry inh	Shiga toxin inh
Nc1c2c(nc3ccccc13)CCCC2=O	17*	?	2%	14
O=C(Nc1cc2c3c(c1)CC(=O)N3CCC2)c1ccccc1Br	.	-4%	2%	.
COc1ccccc1Sc1nc(-c2ccccn2)ncc1OC	3	?	?	-9
CN(C(=O)COC(=O)c1n[nH]c2ccccc12)c1ccccc1	27*	-27%[46.1 µM]	?	41
C/C(=N\Nc1cc(N2CCOCC2)nc(C)n1)c1ccc(F)cc1	-3	?	2.8µM*	.
COc1cc(NC(=O)N2CCC3(CC2)Nc2ccccc2-n2cccc23)cc(OC)c1OC	.	-29%[46.1 µM]	.	.
CCn1c(=O)n(CC)c2cc(N3CCCC3)c(NC(=O)Nc3cc(C)cc(C)c3)cc21	.	-12%[46.1 µM]	.	.
CCNC(=O)c1ccc(CSc2ccc(Cl)cc2)cc1	34*	3%	-11%	55*
CS(=O)(=O)N1CCC(C(=O)NCc2ccc3c(c2)OCO3)CC1	-2	-2%	29%[46.1 µM]	11
CN(C)S(=O)(=O)c1cccc2c1C(=O)c1ccccc1C2=O	-2	-3%	-10%	-7
Cc1ccc2nc(SCC(=O)N3CCN(c4ccccc4)CC3)[nH]c2c1	1	?	14%[46.1 µM]	13
Clc1ccc(-n2nnc(-c3cccnc3)n2)cc1Cl	41*	.	.	41*
Cc1ccc(OCC(=O)N2CCCc3ccccc32)cc1	19	8%	19%	33*
Clc1ccc2[nH]c3c(NCC4CCCO4)ncnc3c2c1 (centres undefined)	23*	.	0%	13
CCc1nnc2c3ccccc3nc(Nc3ccc(F)c(Cl)c3)n12	.	0%[46.1 µM]	3%[46.1 µM]	.
O=C(c1cccc([N+](=O)[O-])c1)c1cc2ccccc2o1	17	?	13%	9
O=C(NC(=S)Nc1ccc(N2CCOCC2)cc1)c1cccs1	41*	.	.	73*
N/C(=N\OC(=O)COc1ccc2ccccc2c1)c1cccnc1	24*	20%	?	52*
COc1ccccc1Cc1nc2ccccc2nc1SCC(=O)Nc1c(C)cccc1C	.	21%[46.1 µM]	.	.
COc1ccc(C(=O)Nc2ccc(Cl)cc2C(=O)NCc2ccco2)cc1	14*	-11%	?	21
CCN(C(=O)c1cccs1)c1nc(-c2ccc(OC)cc2)cs1	43*	9%[46.1 µM]	?	101*
CS(=O)(=O)c1ccc2nc(NC(=O)CC3CCCC3)sc2c1	24*	-21%	7%	53*
CN(CC1CCCCO1)C(=O)c1cc(COc2ccc(F)cc2Cl)on1 (centres undefined)	-2	-6%	-1%	-11
CC(CN1CCCC1)OC(=O)c1ccc(F)cc1 (centres undefined)	-1	-4%	?	-4
Cc1nc(NC(=O)C2CC2)sc1C(=O)Nc1ccccc1Cl	33*	.	.	19
SMILES	Cycloheximide cs	Lassa entry inh	MARV entry inh	Shiga toxin inh
c1ccc(-c2[nH]c(-c3ccccc3)[n+](CC3CO3)c2-c2ccccc2)cc1 (centres undefined)	50*	?	?	28
O=C(NCCc1ccccn1)c1ccc(NS(=O)(=O)c2ccc(F)cc2)cc1	9	?	?	-10
COC(=O)CCCC(=O)N1CCCC(CNS(=O)(=O)c2ccc(OC)cc2)C1 (centres undefined)	-1	.	.	49
COc1cc(C(=O)OCCNC(=O)c2ccncc2)cc(OC)c1OC	-3	17%	14%	-7
CCNC(=O)C/C(C)=N/NC(=O)C12CC3CC(CC(C3)C1)C2	20*	?	23%	41
COc1ccc(-c2cn3c(C)c(C(=O)Nc4cc(NC(C)=O)ccc4OC)sc3n2)cc1	1	-23%	?	6
CC(=O)c1ccc(N2CCN(C(=O)c3ccco3)C(C)C2)c(F)c1 (centres undefined)	-1	-11%	29%	-3
COc1cccc(CC(=O)Nc2ccc(S(=O)(=O)N3CCCCC3)cc2)c1	.	?	10µM*	.
Cc1ccc(Sc2cc(C)nc(-c3ccccn3)n2)cc1	31*	?	-21%[46.1 µM]	46
S=C(NCC1CCCO1)Nc1ccc(Cl)c(Cl)c1 (centres undefined)	13	.	.	50*
O=C(CCl)Nc1ccccc1C(=O)c1ccccc1	7	.	.	-3
COc1ccc(CCNC(=O)c2ccc3c(c2)CCN3S(=O)(=O)c2ccccc2)cc1OC	.	1%[46.1 µM]	-15%[46.1 µM]	.
CCOC(=O)c1c(NCCN(C)C)c2ccccc2[nH]c1=O	-1	.	.	-9
O=C(Nc1ccc(Cl)cc1)c1csc(-c2ccccc2)n1	8	-2%	-28%	5
CCOc1ccc(-c2cc(C(=O)N/N=C(\C)c3cccnc3)c3ccccc3n2)c(OCC)c1	7	?	4µM*	-11
CCCCC(=O)NC(c1cccc([N+](=O)[O-])c1)c1c(OC(C)=O)ccc2ccccc12 (centres undefined)	17*	-5%	-9%	5
Cc1nn(C(=O)c2cc([N+](=O)[O-])ccc2Cl)c(C)c1Br	7	.	.	14
Cc1ccc(OCc2ccc(C(=O)N3CCCC3)o2)c([N+](=O)[O-])c1	18	19%	4%[46.1 µM]	24
COc1cc(OC)cc(-c2nnc3n2N=C(c2ccc(OC)cc2OC)CS3)c1	1	.	.	-7
O=C(Nc1ccc(Br)cc1)c1cc(-c2ccc3c(c2)OCO3)on1	13*	6%	13%[46.1 µM]	33
Cc1ccc[n+](CC(=O)c2cc3ccccc3oc2=O)c1	25*	12%	7%	30
NS(=O)(=O)c1cnccc1Nc1ccc(Cl)c(Cl)c1	-3	-2%	-1%	1
CC(C)=CCN1CCN(Cc2cnc(N3CCOCC3)s2)CC1CCO (centres undefined)	58*	-11%	?	98*
N#CCCN/N=C(/Cc1nc2ccccc2[nH]1)c1cccc(Cl)c1	43*	?	-8%	99*
COCCC(=O)Nc1c(-c2ccccc2)c2cc(Br)ccc2[nH]c1=O	-2	.	.	.
SMILES	Cycloheximide cs	Lassa entry inh	MARV entry inh	Shiga toxin inh
CCCSc1nnc(Nc2ccccc2C)s1	62*	4%	-1%[46.1 µM]	63*
CN(CCN1CCc2ccccc2C1)Cc1nc(-c2ccc3c(c2)OCO3)no1	-1	29%[46.1 µM]	-3%[46.1 µM]	-8
O=C(COC(=O)c1ccc(Br)o1)NCC1CCCCC1	.	-19%	?	.
Cc1cc(C)cc(NC(=O)c2cc(=O)c3ccccc3o2)c1	9	14%[46.1 µM]	0%[46.1 µM]	5
Cc1ccc(C(=O)N2CCN(Cc3ccc4c(c3)OCO4)CC2)cc1[N+](=O)[O-]	-2	?	?	-27
CCN1C(N(C)CCOC)=NC(c2cccc(F)c2)C(C(=O)OC)=C1C (centres undefined)	.	?	-24%[14.2 µM]	.
O=C(OCc1nnc(-c2ccccc2)o1)c1ccc2c(c1)OCCO2	22*	2%	?	45*
O=C(N/N=C/c1c[nH]c2ccccc12)c1cccc([N+](=O)[O-])c1	26*	16%	?	17
Cc1cc(C)cc(NC(=O)CCc2c(C)nn(-c3ccc(N4CCCCC4)nn3)c2C)c1	48*	.	.	51*
Cc1ccc(C(=O)OCc2cn3ccccc3n2)cc1	15*	10%	-14%	15
COc1ccc(-c2csc(NC(=O)CN3C(=O)CCC3=O)n2)cc1	6	.	.	17
c1ccc2c(c1)[nH]c1c(N3CCCC3)ncnc12	-1	-27%	?	29
